TIM10 inh = growth inhibitors of TIM10 yeast strain | 1.4% of 330,000 active | S. cerevisiae TIM10 strain growth, BacTiter-Glo luminescence, 24 h | AID 463195 | inhibition, % at 10 µM;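 active = inhibition of 40% or more at the single tested concentration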;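 note: wild-type TIM10 isogenic control strain grown at permissive 25 °C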
NALP1 yeast inh = NALP1 inhibition; S. cerevisiae NALP1/ASC/caspase-1 growth, X-gal OD620, 72 h; inhibition, % at 10 µM; 0.61% of 280,000 active; in the data active = inhibition mostly above about 24%, no sharp cut-off; inactive = mostly below about 32%
tim10-1 inh = growth inhibitors of tim10-1 mutant yeast | S. cerevisiae tim10-1 ts strain growth, BacTiter-Glo, 24 h | inhibition, % at 20 µM | 2.2% of 330,000 active;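 active = inhibition of at least 40%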;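 note: mutant grown at 25 °C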
NALP3 yeast inh = NALP3 inhibition in yeast | Yeast reconstituted NLRP3/ASC/caspase-1, beta-gal luminescence, 24 h | AID 2825 | inhibition, % at 10 µM | 0.39% of 330,000 active;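 active = inhibition of 50% or more; inactive = inhibition below 50%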
tim23-1 inh = growth inhibitors of tim23-1 mutant yeast. S. cerevisiae tim23-1 growth, BacTiter-Glo luminescence, 24 h. inhibition, % at 20 µM. 1.3% of 330,000 active;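 active = growth inhibition of the mutant yeast at or above 50%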;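 note: temperature-sensitive mutant grown at 25 °C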
TIM10 conf = confirmation of TIM10 yeast growth inhibitors; shares compounds with TIM10 inh; S. cerevisiae tim10 strain growth, BacTiter-Glo luminescence, 24 h; inhibition, % at 10 µM; 63% of 4,600 active; AID 463215;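 active = inhibition of yeast growth at or above a set limit in either of two replicates at 10 µM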; note: this counterscreen used the strain with wild-type TIM10
Each line names hits and unclear results; the compound was inactive in the other large screens (follow-up assays come after a bar, where shown). In the library only some 4% were active in any assay of this set; here they are far more common.

COc1ccc(-c2cc(C(=O)N3CCN(c4ccccc4)CC3)no2)cc1OC	TIM10 inh 41.9 | TIM10 conf inactive
Cc1cccc(C(=O)NNC(=O)C23CC4CC(CC(C4)C2)C3)c1O	TIM10 inh 48.7 | TIM10 conf 46.1
CCC1CCCCN1C(=S)NC(=O)c1cccs1 (centres undefined)	none
CCCc1ccc(Oc2c(-c3ccc(O)c(C)c3O)n[nH]c2C)cc1	TIM10 inh 63 | TIM10 conf 73
c1ccc(-c2csc3nnc(SCc4ccc5c(c4)OCCO5)n23)cc1	TIM10 inh 41 | TIM10 conf 30
NC(=O)N/N=C/c1c(O)ccc2oc3c(c12)CCCC3	none (no result: NALP1 yeast inh)
CC(CN)(NS(=O)(=O)c1ccccc1)c1ccccc1 (centres undefined)	none
C=CCn1c(O)c(N=Nc2ccccc2O)c2ccccc21	TIM10 inh 49.0 (no result: NALP1 yeast inh) | TIM10 conf 64.7
CCCCNC(=S)N/N=C/c1sccc1C	TIM10 inh 59 | TIM10 conf 47
COC(=O)C1=C(C)N(c2cccc(C(C)=O)c2)C(=O)C1	none (no result: NALP1 yeast inh)
O=c1[nH]cnc2c1c(-c1ccccc1)cn2-c1ccc(Br)cc1	TIM10 inh 42 | TIM10 conf 38
CCOC(=O)COn1c(=O)c(-c2cccs2)[n+]([O-])c2ccccc21	TIM10 inh 41.8 | TIM10 conf inactive
CC(C)(C)OC(=O)NCCc1nnc(SCC(=O)Nc2cccc(Cl)c2)o1	none
CCOCC(=O)Nc1c(C(=O)Nc2ccc3c(c2)OCCO3)oc2ccccc12	none
Cc1ccc(-c2csc(N(CC3CCCO3)C(=O)c3ccco3)n2)cc1 (centres undefined)	TIM10 inh 43.3 | TIM10 conf 42.3
Cc1ccc2nc(CSc3nc(C)ccc3C#N)[nH]c2c1	TIM10 inh 61 | TIM10 conf 48
O=C1C2C3C=CC(C3)C2C(=O)N1CCCCCCN1C(=O)C2C3C=CC(C3)C2C1=O (centres undefined)	none
S=c1[nH]nc(COc2ccc(Cl)cc2)n1C1CCCCC1	TIM10 inh 40 | TIM10 conf inactive
CCCCOc1ccc(OC(=O)Nc2cc(Cl)ccc2OC)cc1	none
CN(C)c1ccc(/C=N/NC(=O)CCCO)cc1	none
CN(CC(=O)NCCc1ccc(S(N)(=O)=O)cc1)Cc1ccc(Cl)cc1Cl	none
Cc1cccc(C2=NN(c3ccccc3)[C@@H](C(=O)N3CCOC3=O)[C@@H]2C)c1	none (no result: NALP1 yeast inh, NALP3 yeast inh)
CN(CC(=O)NC(=O)NC1CCCCC1)CC(=O)Nc1ccc(Cl)cc1	none (no result: NALP1 yeast inh)
CC(Sc1nnnn1C)C(=O)Nc1ncc(Cl)cc1Cl (centres undefined)	none (no result: NALP1 yeast inh)
O=C(NCCN1CCCC1=O)C1CCC(=O)N(CCc2ccc(Cl)cc2)C1 (centres undefined)	NALP1 yeast inh 32
COc1ccccc1N(C)S(=O)(=O)c1ccc(C(=O)NCCc2ccc(F)cc2)cc1	TIM10 inh 46 | TIM10 conf 51
Cc1cccc(CN2CCN(c3ncccn3)CC2)c1	none
N=c1oc2ccccc2cc1-c1nc(-c2ccc(Cl)cc2)cs1	none
CSCCC(NS(=O)(=O)c1ccc2c(c1)OCCO2)C(=O)N(C)Cc1ccccc1F (centres undefined)	none (no result: NALP1 yeast inh)
O=C(NCC1COc2ccccc2O1)Nc1ccccc1F (centres undefined)	none
O=C1CC(N2CCN(c3ccccn3)CC2)C(=O)N1CC(c1ccccc1)c1ccccc1 (centres undefined)	TIM10 inh 42 | TIM10 conf inactive
Cc1cc(C)cc(NC(=S)NCc2ccc3c(c2)OCO3)c1	TIM10 inh 42 (no result: NALP1 yeast inh) | TIM10 conf inactive
Cc1cccc(C)c1NC(=S)NC(=O)c1ccc(Br)o1	TIM10 inh 42 | TIM10 conf 43
COc1ccc(Nc2nc3ccccc3s2)cc1	none
CC(C)CC(NC(=O)C1CCC(=O)N1C(=O)OCc1ccccc1)C(=O)NC(Cc1ccccc1)C(N)=O (centres undefined)	none
CC(=O)N1c2ccc(S(=O)(=O)N(C)CC(=O)NC3CCCCC3C)cc2CC1C (centres undefined)	none
Cc1ccc(S(=O)(=O)c2nc(Nc3nccs3)sc2Cl)cc1	TIM10 inh 48 | TIM10 conf inactive
COc1ccc2[nH]c3c(c2c1)CCNC3c1ccc([N+](=O)[O-])o1 (centres undefined)	TIM10 inh 40.7 | TIM10 conf 54.5
c1ccc(-n2nnnc2Sc2ncnc3sc4c(c23)CCCC4)cc1	TIM10 inh 43.9 | TIM10 conf inactive
CCOC(=O)C1CCCN(C(=O)c2ccc3[nH]c4c(c3c2)CC(C)CC4)C1 (centres undefined)	TIM10 inh 73.1 (no result: NALP1 yeast inh) | TIM10 conf inactive
Fc1ccc2cc(-c3ccccc3)ncc2c1	none (no result: NALP1 yeast inh)
Cc1ccc2nc(Nc3ccc(F)cc3)c3nncn3c2c1	none
O=c1[nH]cnc2ncc(-c3ccc(O)cc3)nc12	TIM10 inh 41 (no result: NALP1 yeast inh) | TIM10 conf inactive
O=C(CCCN1C(=O)/C(=C/c2ccco2)SC1=S)Nc1ccccc1C(=O)O	none
Cc1ccc(C2CC(C(F)(F)F)n3ncc(C(=O)NCc4ccco4)c3N2)cc1 (centres undefined)	TIM10 inh 47 | TIM10 conf 32
Cc1ccc(S(=O)(=O)N2CCOCC2)cc1C(=O)Nc1nc(-c2cccnc2)cs1	none
COc1ccc(S(=O)(=O)Nc2ccccn2)cc1C(=O)Nc1ccccc1	none
Cc1snc(SCc2ccc(F)cc2)c1C#N	none
O=C(/C=C/c1ccc2c(c1)OCO2)NCCSCc1ccc(Cl)cc1Cl	TIM10 inh 40.5 | TIM10 conf inactive
COc1ccc(/C=C/C(=O)Oc2ccc(C)c(C)c2)cc1OC	none
Cc1cc(-c2ccc(N3CCOCC3)cc2)nc2ccccc12	TIM10 inh 58 | TIM10 conf 64
COc1cccc2cc(/C(=N/O)c3ccccc3)oc12	TIM10 inh 54.5 | TIM10 conf 41.8
Cc1ccc(C)c(NC(=S)NCc2ccc3c(c2)OCO3)c1	TIM10 inh 41 | TIM10 conf inactive
COc1cccc(CNC(=S)Nc2cc(C)cc(C)c2)c1	none
CCOC(=O)C1=C(C)NC(=S)NC1c1ccc(-c2ccc(Cl)cc2)o1 (centres undefined)	TIM10 inh 44 | TIM10 conf 33
O=C(NC(=S)N1CCN(c2ccccn2)CC1)c1ccco1	none
CCOC(=O)c1ccc(NC(=O)CCS(=O)(=O)c2ccc(Br)s2)cc1	TIM10 inh 44 | TIM10 conf inactive
CCC1CCCCN1C(=O)CSc1nnc2nc(C)cc(C)n12 (centres undefined)	TIM10 inh 43 (no result: NALP1 yeast inh) | TIM10 conf inactive
COc1cc2c(cc1OC)[C@@H](NC(=O)CCC1CCCCC1)[C@H](O)C2	none (no result: NALP1 yeast inh, NALP3 yeast inh)
Cc1ccc(C(=O)Nc2cc3c(oc2=O)CCCC3=O)cc1	none
O=C(O)c1nnn(-c2cc(C(F)(F)F)cc(C(F)(F)F)c2)c1-c1ccccc1	TIM10 inh 41.4 | TIM10 conf inactive
